Experimental data as given in PubChem BioAssay AID463173 (ICCB-Longwood Screening Facility, Harvard Medical School, 2010).
About 1,700 (3.3%) of roughly 52,000 compounds were called active. Shown is part of a subset that was picked to be rich in actives. A number with no mark means an inactive call. No stated cut-off is given here; in the data, active means survival mostly below about 52% (no sharp cut-off); inactive means mostly above about 56%.

System: Wild type
Experiment: S. aureus survival, RN4220 and DeltatarO strains – OD600, teichoic acid synthesis inhibitors, primary screen (AID 463173)
Conditions: S. aureus RN4220 wild type/DeltatarO growth, OD600, 18 h, stronger effect = lower value, screened at 18.75 µg/mL (by protocol)

SMILES	survival
Cc1nc(SCc2ccc(Cl)cc2)c(C#N)c(C)c1Cl	32%
O=C(Nc1ccc(Cl)c(C(F)(F)F)c1)C1CCN(S(=O)(=O)c2cccc3nonc23)CC1	90%
C/C(=N/OCC(=O)Nc1sc2c(c1C#N)CCCC2)c1cccs1	111%
CCC(=O)N1c2ccc(S(=O)(=O)CCC(=O)NCc3cccc(OC)c3)cc2CC1C (stereo unspecified)	82%
Cc1ccccc1Cn1cc(CCC(=O)NC(C)c2ccccc2)c2ccccc21 (stereo unspecified)	84%
Cc1ccc(C(=O)c2cn(Cc3ccc(F)cc3)c3nc(C)ccc3c2=O)cc1	95%
O=C(O)c1ccc(NC(=O)c2ccc(Br)c(S(=O)(=O)N3CCCC3)c2)cc1	70%
CC1=C(c2ccc(C)c(C)c2)S(=O)(=O)N=C1N1CCC(C(=O)NCCc2ccc(Cl)cc2)CC1	132%
CC1CCc2nc3ncn(Cc4ccc(Cl)cc4)c(=O)c3cc2C1 (stereo unspecified)	80%
CCCCc1c(C)nc2c(-c3ccc(OC)cc3)c(C)[nH]n2c1=O	12% (active)
COc1ccc(OCC(=O)Nc2nnc(S(=O)(=O)N3CCc4ccccc43)s2)cc1	73%
Cc1cccc(N2CCN(Cc3cc(=O)oc4cc(C)ccc34)CC2C)c1 (stereo unspecified)	84%
COc1ccc(-n2cc(C(=O)Oc3cc(C)cc(C)c3)c3ccccc3c2=O)cc1	153%
CCCCCCC1CC=C(C(=O)O)CC1 (stereo unspecified)	110%
CCc1cccc(C)c1NC(=O)CN1C(=O)C2(SCC(=O)N2c2cccc(F)c2)c2ccccc21 (stereo unspecified)	136%
Cc1ccc(CNC(=O)c2ccc3c(O)c(S(=O)(=O)c4ccccc4)c(=O)[nH]c3c2)cc1	83%
CC(C)(C)OC(=O)N1CCC(c2c(C(=O)NCCN3CCOCC3)cnn2-c2cccc(F)c2)CC1	120%
CCOC(=O)CNc1cccc(Cl)c1	112%
CC1CCN(C(=O)Cn2c(SCC(=O)Nc3ccc(F)cc3)nc3ccccc32)CC1	70%
O=C(NCCN1CCOCC1)N1CCNC1=O	110%
Fc1ccc(-n2ncc3c(NCCC4=CCCCC4)ncnc32)cc1	59%
CCN(CC)C(=O)CSc1nnc(COc2ccc(Br)cc2)o1	102%
COc1cccc(C(=O)N2CC(C)OC(C)C2)c1 (stereo unspecified)	107%

SMILES	survival
Cn1c(SCc2ccc(Br)cc2)nc2c([nH]c3ccccc32)c1=O	131%
COC(=O)c1c(NC(=O)COc2c(C)ccc(C)c2C)sc2c1CCC(C)C2 (stereo unspecified)	11% (active)
COc1cccc(-c2cc(C(=O)Nc3cnn(Cc4ccc(Cl)cc4Cl)c3)no2)c1	112%
CCn1c2ccccc2c2cc(CN3CCN(Cc4cc(OC)c(O)c(OC)c4)CC3)ccc21	54%
CCN(CC)c1ccc(NC(=O)c2sc3ccccc3c2Cl)cc1	15% (active)
COC(=O)c1ccccc1NC(=O)c1c(C)oc2ncn(C)c(=O)c12	95%
Cc1ccc(NC(c2cccc(Cl)c2)c2nnc(-c3ccccc3)o2)cc1F (stereo unspecified)	90%
CC(=O)C1=C(c2ccc(Cl)cc2)N(C(C)=O)n2c(nnc2C2CCCCC2)S1	85%
COc1ccc(NC(=O)c2ccco2)cc1NC(=O)C(C)C	90%
Cc1cccc(NC(c2cccc(Cl)c2)c2ccc3cccnc3c2O)n1 (stereo unspecified)	4% (active)
O=C(CNc1ccccc1Cl)N/N=C1\CCCc2ccccc21	105%
CCc1ccccc1NC(=O)CSc1nnc(-c2ccccc2)c(-c2ccccc2)n1	69%
COc1ccc(OC)c(-c2cc(C(=O)Nc3cccc(Cl)c3C)no2)c1	26%
CCOc1ccccc1CNC(=O)C(CC)n1nc(C)c2c(C)n(-c3ccccc3)nc2c1=O (stereo unspecified)	88%
CC(C)(CO)NC(=O)c1cc(-c2ccc(Cl)cc2Cl)on1	123%
CC(C)c1ccc(S(=O)(=O)c2nnn3c2nc(N2CCCC2)c2sccc23)cc1	89%
CCOC(=O)c1cccc(NC(=O)CSc2ncc3c(n2)-c2ccc(Cl)cc2N(Cc2ccccc2)S3(=O)=O)c1	87%
Cc1oc2ccc(O)c(CN(C)Cc3ccccc3)c2c1C(=O)Nc1cccc(C(F)(F)F)c1	10% (active)
Cc1cc(C)cc(-n2c(SCC(=O)N3CCCC3)nc3c([nH]c4ccccc43)c2=O)c1	69%
Cc1c(NC=O)c(=O)n(-c2ccccc2)n1C	107%
CCC(=O)N1c2ccccc2C(C)(c2ccccc2)CC1(C)C (stereo unspecified)	-3% (active)
Cc1cc(C(=O)N2CCN(c3ccccc3)CC2)c2c(C)nn(-c3cccc(F)c3)c2n1	63%
Cc1ccc(S(=O)(=O)NCC(c2ccc(N(C)C)cc2)N2CCOCC2)cc1 (stereo unspecified)	65%

SMILES	survival
Cc1nnc(NC(=O)CSc2nccn2Cc2ccc(Cl)cc2)s1	118%
Cc1ccc(SCc2nc(-c3ccc(C(=O)NCc4ccc(Cl)cc4)cc3)oc2C)cc1	64%
CN(C)C(=O)c1ccc(N(C)S(=O)(=O)c2ccccc2)cc1	113%
CC(C)Cn1c(-c2ccccc2Cl)nc2ccccc21	26% (active)
COc1ccc(-c2nc3ccccc3n2Cc2ccc(Cl)cc2)cc1	4% (active)
COC(=O)c1cc2oc(C)cc2n1CC(=O)Nc1cc(Cl)ccc1OC	88%
COc1ccc(Nc2c3c(nc4ccccc24)CCC3)cc1Cl	72%
Cc1ccc(-c2cn3c(n2)sc2cc(C(=O)NCCC4=CCCCC4)ccc23)c(C)c1	100%
CC(=O)c1cccc(NC(=O)C2CCN(S(=O)(=O)c3ccc4c(c3)oc(=O)n4C)CC2)c1	90%
CCOC(=O)N1CCN(C(=O)c2cnn(-c3cccc(F)c3)c2-n2cccc2)CC1	81%
COc1ccc(N2CCN(c3ccc(-c4nc(-c5cccc(C)c5)no4)cc3[N+](=O)[O-])CC2)cc1	89%
Cc1c(C(=O)N(C)C)sc2c1c(=O)n(-c1ccccc1C(F)(F)F)c(=O)n2Cc1ccccc1C#N	66%
Cc1cccc(N2CCN(C(c3ccccc3)c3nnc(-c4ccccc4F)o3)CC2)c1C (stereo unspecified)	43%
CC1(c2ccc(Cl)cc2)CC(C)(C)N(C(=O)c2cccc(F)c2)c2ccccc21 (stereo unspecified)	7% (active)
C/C(=N\NC(N)N)C1CCCCCCCCCCC1	-1% (active)
O=C(Cn1cnc(S(=O)(=O)N2CCCC2)c1)Nc1ccc(OC(F)(F)F)cc1	84%
Cc1ccc(N(CC(=O)Nc2ccc(Br)c(C)c2)S(=O)(=O)c2cccs2)cc1	82%
O=C(Nc1nc2ccccc2n1CCOc1ccccc1Cl)c1ccccc1	36%
CCOC(=O)c1c(Nc2ccc(C)cc2)nnc(-c2ccccc2)c1-c1ccccc1	2% (active)
COc1ccc(N2CCN(C(CNC(=O)CC(C)C)c3ccc4c(c3)OCO4)CC2)cc1 (stereo unspecified)	83%
CCCCOc1ccc(S(=O)(=O)Nc2ccc(-c3ccc(N4CCCCCC4)nn3)cc2)cc1	75%
O=C(Nc1nnc(C2CCCC2)s1)C1CC1	105%
Cc1cc(C)cc(OCCn2c(CCNC(=O)C3CCCCC3)nc3ccccc32)c1	105%

SMILES	survival
CCOc1ccc(-n2nc(CO)c(C(=O)NCC(C)O)n2)cc1 (stereo unspecified)	81%
CCc1ccccc1NC(=O)Cn1nnc(C(=O)Nc2ccc(OC)c(OC)c2)c1N	76%
COc1ccc(CNC(=O)c2ccc(-c3nc(CSc4ccc(C)cc4)c(C)o3)cc2)c(OC)c1	1% (active)
CCOc1ccc(-c2cn3c(n2)sc2cc(C(=O)NCCCN4CCCCCC4)ccc23)cc1	-1% (active)
CC(C)OCCCN(Cc1ccco1)C(=O)c1cc2c(s1)-c1ccccc1OC2	9% (active)
CCCn1c2ccccc2c2cnn(CC(=O)N3CCN(c4ccccc4F)CC3)c(=O)c21	-6% (active)
O=c1c2ccccc2n(Cc2cccc(Cl)c2)c(=O)n1Cc1ccccc1	96%
CCOC(=O)c1ccc(N2C(=O)c3n[nH]c(-c4cccs4)c3C2c2ccc(C)cc2)cc1 (stereo unspecified)	66%
Cn1c(=O)c(=O)n(C)c2cc(N3CCOCC3)c(NS(=O)(=O)c3ccc(Cl)cc3)cc21	-3% (active)
Cc1c(C(=O)NCc2ccc(F)cc2)oc2ccc(S(=O)(=O)N3CCCCC3)cc12	84%
Cc1cccc(-c2noc(CN(C(C)C)S(=O)(=O)c3ccc(Br)cc3)n2)c1	72%
CCOC(=O)CSc1nc2c(sc3ccccc32)c(=O)n1CCO	-6% (active)
O=C1c2[nH]nc(-c3ccccc3O)c2C(c2ccccc2F)N1Cc1cccnc1 (stereo unspecified)	94%
NC(=O)CSc1nnc(COc2ccccc2)n1C1CCCCC1	110%
COCCNC(=O)c1cc(-c2cccc(Cl)c2)on1	136%
COc1ccc(C)cc1NC(=O)Nc1cccc(OCc2cc(=O)n3ccc(C)cc3n2)c1	73%
COc1cc(OC)c(Nc2nc3ccccc3c3nncn23)cc1Cl	136%
CCCCOc1ccc(C2(C(=O)O)CCCC2)cc1	105%
CCc1ccc(NCc2cccn2-c2nnc(N3CCCCCC3)s2)cc1	-1% (active)
C=CCc1cccc2cc(-c3nc4ccc(C(=O)O)cc4[nH]3)c(=O)oc12	83%
Cn1c(=O)c(=O)n(C)c2cc(N3CCOCC3)c(NS(=O)(=O)c3ccc(F)c(Cl)c3)cc21	63%
O=C(Nc1cccc(C(F)(F)F)c1)Nc1ccc2snnc2c1	29% (active)
